Source: the supplement of paper PMC6522484
± gives the standard deviation of the averaged measurements.

Assays:
DLD1 [1] = assay: cell viability (CellTiter-Glo) relative to plate median (fraction of plate median); higher = more viable cells; conditions: 5 µM; treatment time 24 h; reporter: 7TFP
In short: (§1)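 Luminescence, normalised well by well to the plate median, is tabulated as a mean of independent replicates. There were two replicates, run on colorectal cancer lines stably transduced with lentiviral TCF/Wnt firefly luciferase reporters and dosed with library compounds at a final 5 µM for 24 h. Readouts were firefly luciferase or CellTiterGlo on parallel plates.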

HCT116 = assay: as above; conditions: 5 µM; treatment time 24 h; reporter: TCF4/Wnt
In short: as §1

SW480 [2] = assay: as above; conditions: 5 µM; treatment time 24 h; reporter: 7TFP
In short: as §1

DLD1 [3] = assay: TCF/Wnt firefly luciferase reporter signal relative to plate median (fraction of plate median); higher = higher Wnt reporter signal; conditions: 5 µM; treatment time 24 h; reporter: 7TFP
In short: as §1

SW480 [4] = assay: as above; conditions: 5 µM; treatment time 24 h; reporter: 7TFP
In short: as §1

Row | SMILES | cell viability (DLD1 [1]) | cell viability (HCT116) | cell viability (SW480 [2]) | TCF/Wnt firefly luciferase reporter signal (DLD1 [3]) | TCF/Wnt firefly luciferase reporter signal (SW480 [4])
1 | CC(=O)Oc1cc(-c2coc3cc(OC(C)=O)c(OC(C)=O)c(OC(C)=O)c3c2=O)cc(OC(C)=O)c1OC(C)=O | 1 ± 0.015 | 1.09 ± 0.2 | 0.998 ± 0.018 | 1.09 ± 0.17 | 0.95 ± 0.1
2 | CC(C)c1cccc(=O)c(O)c1 | 1.11 ± 0.13 | 1.07 ± 0.042 | 1.1 ± 0.021 | 1.03 ± 0.073 | 0.985 ± 0.064
3 | Clc1ccc(COC(Cn2ccnc2)c2ccc(Cl)cc2Cl)c(Cl)c1 (stereo not given) | 0.964 ± 0.042 | 1.01 ± 0.014 | 0.973 ± 0.0099 | 1.04 ± 0.11 | 1.04 ± 0.12
4 | CC[C@]12CCCN3CCc4c(n(c5ccccc45)[C@@](O)(C(=O)OC)C1)[C@@H]32 | 1.02 ± 0.047 | 0.953 ± 0.096 | 1.03 ± 0.014 | 0.981 ± 0.11 | 0.971
5 | CCCCCC(=O)Cc1cc(O)cc(O)c1C(=O)Oc1cc(CC(=O)CCCCC)c(C(=O)O)c(OC)c1 | 0.992 ± 0.04 | 1.01 ± 0.018 | 0.966 ± 0.012 | 1.07 ± 0.15 | 1.14 ± 0.035
6 | Cc1ccc(C)c(OCCCC(C)(C)C(=O)O)c1 | 0.985 ± 0.092 | 0.986 ± 0.034 | 1.01 ± 0.015 | 1.015 ± 0.0071 | 1.06 ± 0.05
7 | NC(=O)c1ccc[n+]([C@@H]2O[C@H](COP(=O)([O-])OP(=O)(O)OC[C@H]3O[C@@H](n4cnc5c(N)ncnc54)[C@H](O)[C@@H]3O)[C@@H](O)[C@H]2O)c1 | 0.955 ± 0.11 | 0.956 ± 0.09 | 0.942 ± 0.027 | 1.1 ± 0.057 | 1.24 ± 0.071
8 | O=C1C=C2CC3(O)COc4c(ccc(O)c4O)C3=C2C=C1O (stereo not given) | 0.988 ± 0.073 | 1.04 ± 0.065 | 1.06 ± 0.13 | 0.943 ± 0.081 | 1.05
9 | C[C@H](CCC(=O)O)[C@H]1CC[C@H]2[C@@H]3[C@H](O)C[C@@H]4C[C@H](O)CC[C@]4(C)[C@H]3C[C@H](O)[C@]12C | 0.99 ± 0.043 | 1.07 ± 0.15 | 1.04 ± 0.066 | 1.02 ± 0.13 | 1.07 ± 0.035
10 | CC(=O)O[C@]1(C(C)=O)CC[C@H]2[C@@H]3C=C(Cl)C4=CC(=O)[C@@H]5C[C@@H]5[C@]4(C)[C@H]3CC[C@@]21C | 1 ± 0.035 | 0.96 ± 0.086 | 0.948 ± 0.0028 | 0.81 ± 0.052 | 0.923 ± 0.22
11 | CN1CC(=O)NC1=N | 1.02 ± 0.04 | 0.943 ± 0.021 | 1.02 ± 0.021 | 0.979 ± 0.059 | 0.935 ± 0.13
12 | O=C(/C=C/c1ccccc1)c1ccc(O[C@@H]2O[C@H](CO)[C@@H](O)[C@H](O)[C@H]2O)cc1O | 0.947 ± 0.022 | 0.83 ± 0.04 | 0.978 ± 0.018 | 1.02 ± 0.036 | 1.13 ± 0.057
13 | COc1ccc2cc(CCC(C)=O)ccc2c1 | 0.968 ± 0.074 | 0.905 ± 0.09 | 0.925 ± 0.0085 | 1.24 ± 0.27 | 1.25 ± 0.035
14 | COc1cc2c(cc1OC)[C@@H]1C(=O)c3ccc4c(c3O[C@@H]1CO2)C=CC(C)(C)O4 | 1.09 ± 0.021 | 0.79 ± 0.14 | 1.02 ± 0.094 | 0.9 ± 0.1 | 0.884
15 | CC1(C)S[C@@H]2[C@H](NC(=O)C(C(=O)O)c3ccccc3)C(=O)N2[C@H]1C(=O)O (stereo not given in full) | 0.912 ± 0.073 | 0.9345 ± 0.0064 | 0.9405 ± 0.005 | 0.999 ± 0.13 | 1.05 ± 0.021
16 | N=C(N)NS(=O)(=O)c1ccc(N)cc1 | 0.943 ± 0.044 | 0.892 ± 0.057 | 0.981 ± 0.027 | 0.962 ± 0.033 | 0.986 ± 0.048
17 | NC[C@H]1O[C@H](O[C@H]2[C@H](O)[C@@H](O[C@H]3O[C@H](CO)[C@@H](O)[C@H](N)[C@H]3O)[C@H](N)C[C@@H]2N)[C@H](N)C[C@@H]1O | 0.854 ± 0.012 | 0.922 ± 0.073 | 0.998 ± 0.06 | 0.992 ± 0.0042 | 1.05 ± 0.076
18 | CN(C)CCC(c1ccccc1)c1ccccn1 (stereo not given) | 0.973 ± 0.039 | 1 ± 0.18 | 0.963 ± 0.032 | 1.16 ± 0.035 | 1.055 ± 0.0071
19 | C[C@H]1O[C@@H](O[C@H]2[C@@H](O)C[C@H](O[C@H]3[C@@H](O)C[C@H](O[C@H]4CC[C@@]5(C)[C@H](CC[C@@H]6[C@@H]5C[C@@H](O)[C@]5(C)[C@@H](C7=CC(=O)OC7)CC[C@]65O)C4)O[C@@H]3C)O[C@@H]2C)C[C@H](O)[C@@H]1O | 0.838 ± 0.068 | 0.282 ± 0.23 | 0.855 ± 0.053 | 0.151 ± 0.15 | 0.221 ± 0.094
20 | COc1c2ccoc2cc2oc(C)cc(=O)c12 | 0.967 ± 0.016 | 0.973 ± 0.12 | 0.92 ± 0.0042 | 0.894 ± 0.012 | 0.986 ± 0.034
21 | O=c1cc(-c2ccccc2O)oc2cc(O)ccc12 | 1.01 ± 0.069 | 1.02 ± 0.094 | 0.976 ± 0.025 | 1.17 ± 0.042 | 1.23 ± 0.085
22 | O=c1cc(-c2ccccc2)oc2c(O)c(O)ccc12 | 1.11 ± 0.11 | 0.969 ± 0.039 | 0.98 ± 0.015 | 1.13 ± 0.071 | 1.11 ± 0.057
23 | CCC(=O)OCC(=O)[C@@]1(OC(=O)CC)[C@H](C)CC2C3C([C@@H](O)C[C@@]21C)[C@@]1(C)C=CC(=O)C=C1C[C@H]3Cl (stereo not given in full) | 1.01 ± 0.014 | 1.02 ± 0.014 | 0.975 ± 0.0057 | 0.9755 ± 0.0078 | 0.926 ± 0.049
24 | Nc1ccc(C(=O)NCC(=O)O)cc1 | 0.988 ± 0.059 | 0.962 ± 0.069 | 0.98 ± 0.057 | 0.998 ± 0.088 | 0.984 ± 0.12
25 | CC1(C)O[C@@H]2C[C@H]3[C@@H]4C[C@H](F)C5=CC(=O)C=C[C@]5(C)[C@H]4[C@@H](O)C[C@]3(C)[C@]2(C(=O)CO)O1 | 0.996 ± 0.0057 | 1.03 ± 0.055 | 0.978 ± 0.0042 | 0.928 ± 0.0085 | 1.03 ± 0.067
26 | Cc1cc(C(C)(C)CC(C)(C)C)ccc1OCCOCC[N+](C)(C)Cc1ccccc1 | 1.02 ± 0.069 | 0.977 ± 0.076 | 1.08 ± 0.014 | 0.87 ± 0.061 | 0.909 ± 0.028
27 | COc1ccc2c(c1)OCC(Cc1ccc(OC)c(OC(C)=O)c1)C2=O (stereo not given) | 1.025 ± 0.0071 | 0.919 ± 0.059 | 1.03 | 0.969 ± 0.12 | 0.858 ± 0.18
28 | COc1c2ccoc2c(OC)c2oc(=O)ccc12 | 0.95 ± 0.0099 | 0.966 ± 0.16 | 1.07 ± 0.028 | 0.982 ± 0.11 | 0.927 ± 0.017
